# A selection: hits, their analogues and other compounds. The true share with any hit is near 7.6%.
# PLAP activator – PLAP enzyme activators, biochemical, luminescence, HTS | AID 696, 2007 | Alkaline phosphatase, placental type (Homo sapiens), P05187 | hit rate 1.2% among 96,000 | activation fold at 20 µM | purified PLAP enzyme, luminescent substrate read-out; active compounds read high; in the data active = activation fold above about 2
# Target sequence (P05187 whole entry, looked up): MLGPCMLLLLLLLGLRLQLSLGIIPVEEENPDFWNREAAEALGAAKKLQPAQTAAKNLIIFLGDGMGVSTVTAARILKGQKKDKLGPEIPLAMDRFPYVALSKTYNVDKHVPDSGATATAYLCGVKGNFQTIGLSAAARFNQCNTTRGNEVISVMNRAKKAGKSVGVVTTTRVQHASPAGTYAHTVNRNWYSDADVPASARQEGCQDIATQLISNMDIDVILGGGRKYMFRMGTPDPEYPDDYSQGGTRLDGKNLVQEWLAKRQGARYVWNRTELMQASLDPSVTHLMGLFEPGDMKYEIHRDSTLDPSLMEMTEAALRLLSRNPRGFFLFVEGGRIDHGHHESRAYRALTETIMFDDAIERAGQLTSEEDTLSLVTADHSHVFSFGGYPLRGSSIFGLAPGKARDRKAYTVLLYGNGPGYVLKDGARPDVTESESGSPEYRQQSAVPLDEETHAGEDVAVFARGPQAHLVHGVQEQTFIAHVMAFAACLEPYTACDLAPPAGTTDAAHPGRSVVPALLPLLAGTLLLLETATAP
# M1 antagonist – antagonists of rat M1 muscarinic receptor. Muscarinic acetylcholine receptor M1 (Rattus norvegicus), P08482. CHO-M1 cells, Fluo-4 calcium, ACh EC80 antagonist mode; active compounds read low. B-score at 10 µM. hit rate 3.4% among 64,000;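 active = calcium fluorescence response, raw or row-and-column corrected B-score, differing from the plate sample mean either way at a set confidence level, mostly lower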
# Cav32 inh – Cav3.2 calcium influx blockers – cell-based, Fluo-4 calcium fluorescence, FDSS, MLSMR library, primary screen. Voltage-dependent T-type calcium channel subunit alpha-1H (Homo sapiens), O95180. Cav3.2-expressing cells; active compounds read low. B-score at 10 µM. hit rate 4% among 100,000. AID 449739, 2010;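 active = single-dose well whose peak fluorescence ratio is a statistical outlier from its plate by either plate-standardised score or position-corrected B-score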
# M1 ag – M1 muscarinic receptor agonists, primary screen, CHO-M1 cells, Fluo-4 calcium, agonist mode. Muscarinic acetylcholine receptor M1. Fluo-4 calcium fluorescence; active compounds read high. B-score at 10 µM. hit rate 3% among 64,000;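 active = fluorescence rise, raw or as B-score row- and column-corrected plate score, outside the 99.7% band of its plate's samples, either direction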
# An asterisk follows results filed as active; nt = not tested or not shown.
SMILES,PLAP activator,M1 antagonist,Cav32 inh,M1 ag
CCN(CC(=O)Nc1c(C(=O)OC)[nH]c2ccc(Cl)cc12)c1ccc2c(c1)OCO2,1.3,-0.22,-0.94,-0.47
O=C(CN1CCOCC1)N(c1ccccc1)c1ccc2ccccc2c1,1.5,-0.46,0.05,-0.2
COc1cccc(=O)c2c(C)n(-c3cc(C)cc(C)c3)c(C)c12,1.3,nt,-5.1*,nt
O=C(NCc1ccccc1)c1ccc(C(=O)N(C2CCCCC2)C2CCCCC2)cc1,1.6,nt,-5.9*,nt
Cc1ccc(-n2c(C)cc(C(=O)OCC(=O)N(CC(C)C)C3CCS(=O)(=O)C3)c2C)cc1 (stereo not drawn),1.2,0.079,-8.2*,0.11
O=C(CN(C(=O)c1ccc2c(c1)OCCO2)c1ccccc1)NCC1CCCO1 (stereo not drawn),1.3,-1,1,-0.43
Cc1cccc(NC(=O)N(C)Cc2cccs2)c1,0.9,nt,-0.27,nt
Cc1nc(CCNS(=O)(=O)c2cccs2)cs1,1,0.29,-0.051,0.011
COc1cc2c3c(c1)C1(C(=O)N3C(C)(C)C=C2C)C(C#N)=C(N)Oc2cc(O)ccc21 (stereo not drawn),1.4,-0.027,-2.2,-0.53
O=C(c1ccco1)N1CCN(c2ncnc3scc(-c4cccs4)c23)CC1,1,-0.41,-3.1,1.9*
CCOc1ccc2[nH]c(=O)c(CN(CCc3ccccc3)C(=O)c3cnccn3)cc2c1,0.9,0.0089,1.4,-1.3
Cc1ccc(-c2cccc(NC(=O)C3C4C=CC(C4)C3C(=O)O)c2)o1 (stereo not drawn),1.1,nt,1.2,nt
O=C(OC1C[C@@H]2CC3C[C@H](C1)N2CC3=O)c1c[nH]c2ccccc12 (stereo partly drawn),nt,nt,-1.4,nt
Cc1ccccc1CSCC(Nc1ccc(C(=O)O)cc1[N+](=O)[O-])C(=O)O (stereo not drawn),0.7,nt,1.6,nt
COC(=O)CNC(c1ccccc1)c1cc(C)ccc1NC(=O)CNC(=O)OCc1ccccc1 (stereo not drawn),1.9,nt,-7.2*,nt
CCN(CC)S(=O)(=O)c1ccc(NC(=O)CN(c2ccc(OC)cc2OC)S(C)(=O)=O)cc1,1.6,0.35,-6.6*,0.54
COc1ccc(-n2c(=O)c3ccccc3n(CC(=O)NC3CCCCC3)c2=O)cc1,0.9,nt,0.039,nt
O=C(CCc1ccccc1)N1CCN(c2ccc(Cl)cc2)CC1,1.2,nt,-5*,nt
Cc1cnn(CCC(=O)NNC(=S)Nc2ccc(F)cc2)c1,2.3*,nt,0.8,nt
O=C(CSc1nc2ccccc2c(=O)n1Cc1ccco1)N1CCN(c2ccccc2)CC1,1.7,-0.0066,-4.9*,-0.24
CCC(C)(C)NC(=O)C(c1ccc(OC)cc1)N(Cc1cccs1)C(=O)CCC(=O)Nc1cc(C)on1 (stereo not drawn),nt,nt,-5.5*,nt
CCN(CC)c1ccc(NC(=O)CN2CCN(c3nc(C)cc(C)n3)CC2)cc1,1.4,-1.1,-4.2*,-0.22
Cn1c(C(C#N)C(=O)c2sc3ccccc3c2Cl)nc2ccccc21 (stereo not drawn),1.2,0.53,-0.8,-0.56
COC(=O)c1ccccc1NC(=O)CSc1nnnn1-c1ccc(C)cc1C,0.9,-0.025,-0.45,0.82
CCOC(=O)C1=C(CC)Nc2ccccc2N=C1NC(=O)Nc1ccccc1OC,1,0.84*,-0.57,0.87
SMILES,PLAP activator,M1 antagonist,Cav32 inh,M1 ag
COc1ccc(N2CCN(C(=O)CSc3ccccc3)CC2)cc1,1,-0.56,-0.25,0.12
CCN(CC)C(=O)CSc1nc2c(sc(=S)n2Cc2ccco2)c(=O)n1-c1ccccc1,1.2,nt,-2.7,nt
CC(C)(C)NC(=O)C(c1ccco1)N(C(=O)Cn1nnc(-c2ccc(F)cc2)n1)c1ccccc1F (stereo not drawn),1.4,-0.16,-5*,-0.22
CC1CCC(NC(=O)CN2C(=O)C3CCCN3c3ncc(Cl)cc32)CC1 (stereo not drawn),1.4,-0.31,-6.5*,1.1
Cc1cccc2cc(/C=C3\N=C(c4ccccc4)OC3=O)c(N3CCOCC3)nc12,1.4,nt,-6*,nt
N#Cc1ccccc1NC(=O)COC(=O)CSc1nc2ccccc2o1,1,0.6,nt,-1.2
CCCSC1=C(C#N)C(c2cccs2)C(C(=O)Nc2ccccc2)=C(C)N1 (stereo not drawn),nt,nt,-2.7*,nt
Cc1ccc(NC(=O)CSc2nc3ccccc3c(=O)n2CCCC(=O)N2CCCC2)cc1,1,-0.31,-0.018,0.016
CC(=O)OCC1OC(Sc2cccc3cccnc23)C(OC(C)=O)C(OC(C)=O)C1OC(C)=O (stereo not drawn),1.5,nt,2,nt
CN(C)c1ccc(NC(=O)Cn2c(=O)n(Cc3ccccc3)c(=O)c3ccccc32)cc1,1,0.11,0.039,-1.1
O=C(Nc1ccncc1)C1CC1c1ccccc1 (stereo not drawn),0.8,nt,0.86,nt
COc1ccc(N(CC(=O)Nc2ccc(C)c(C)c2)S(=O)(=O)c2c(C)n[nH]c2C)cc1,2.1*,0.53,nt,0.2
Cc1cccc(N2C(=O)CC(Sc3nnc(C)s3)C2=O)c1 (stereo not drawn),nt,nt,0.44,nt
Cc1cc(C)c2cc(CN(Cc3ccc4c(c3)OCO4)Cc3nnnn3Cc3ccco3)c(=O)[nH]c2c1,1.6,0.18,-0.98,-0.38
Cc1nn(C(C)C(=O)Nc2sc3c(c2C#N)CCCC3)c(C)c1[N+](=O)[O-] (stereo not drawn),0.9,nt,-3.3*,nt
CC(C)CNC(=O)c1ccccc1NC(=O)Nc1ccccc1,1,nt,-0.57,nt
CCOC(=O)c1ccc(N2C(=O)c3n[nH]c(C)c3C2c2ccc(OC)cc2)cc1 (stereo not drawn),2.6*,1,-0.17,-0.052
CC(=O)c1cccc(NC(=O)C2CCCN2S(=O)(=O)c2cccc3cccnc23)c1 (stereo not drawn),0.9,0.087,0.61,-0.4
CC(C)CC(=O)NC(NC(=S)Nc1sc2c(c1C#N)CCCC2)C(Cl)(Cl)Cl (stereo not drawn),1.2,nt,-5.3*,nt
COCCN(CCOC)C(=O)c1sc2nc(-c3ccccc3)cn2c1C,1.7,-1,0.1,0.43
O=C(Nc1nc2c(Cl)cccc2s1)c1ccc(Br)o1,1.2,0.23,-0.31,-0.073
O=C(CN1CCOCC1)NCC12CC3CC(CC(C3)C1)C2,1,0.68,1.2,-0.27
C=CCc1ccc(OCCCCN2CC(C)OC(C)C2)c(OC)c1 (stereo not drawn),2*,nt,-0.62,nt
COc1ccc(-c2n[nH]c(=S)n2C2CCCCC2)cc1,2*,-0.39,-2,0.32
CCOC(=O)Cc1[nH]nc2c1C(c1cccc(OC)c1OC)C(C#N)=C(N)O2 (stereo not drawn),2.2*,0.88,-0.92,-0.00046
SMILES,PLAP activator,M1 antagonist,Cav32 inh,M1 ag
CCOC(=O)N1CCN(C(=O)CCCn2c(=S)[nH]c3ccc(Br)cc3c2=O)CC1,2*,nt,2.4,nt
C=C(C)c1cccc(C(C)(C)NC(=O)N2CCCCC2CC)c1 (stereo not drawn),1.8,nt,-4.5*,nt
O=C(NCCCO)NC12CC3CC(CC(C3)C1)C2,1.1,nt,-2.8,nt
CCOc1ccc(N=c2scc(-c3ccccc3)n2CCO)cc1,0.9,nt,0.63,nt
O=C(Nc1ccn(Cc2c(F)c(F)cc(F)c2F)n1)c1ccc(COc2cc(Cl)ccc2Cl)o1,0.8,nt,-2.6,nt
COc1ccc(OC)c(-n2c(N)c(C(=O)NCC3CCCO3)c3nc4ccccc4nc32)c1 (stereo not drawn),1.3,0.42,-4,-0.06
COc1cccc(CSc2nnc(CSc3nc4nc(C)cc(C)n4n3)s2)c1,2.1*,nt,-0.24,nt
CCCS(=O)(=O)N1CCCC(C(=O)NCC2CCCO2)C1 (stereo not drawn),1,0.0075,1.3,0.063
COc1ccccc1CN(Cc1nc2ccccc2c(=O)[nH]1)C(=O)Nc1ccc(C)cc1,1.1,nt,-4.3*,nt
O=C(O)c1ccc(CSCc2c(F)cccc2Cl)o1,1.1,1.1,0.2,0.88
CN1CC(c2ccccn2)C2(SC(=S)N(Cc3ccccc3)C2=O)C12C(=O)Nc1ccccc12 (stereo not drawn),1.4,nt,-4.8*,nt
